Data from the supplement of paper PMC9948646.

System: gramicidin D channels in DC22:1PC lipid vesicles (bilayer-modifying potency)
Experiment: initial Tl+ fluorescence quench rate relative to no-drug control (NormRate, gramicidin monomer-dimer shift) (ratio (fold of control)); higher = stronger bilayer-modifying effect (equilibrium shifted toward conducting dimers), active = 1.5 or more
Settings: 10 µM; lipid concentration 50 µM; temperature: 25 °C
Description: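 Stopped-flow fluorescence quench assay: ANTS-loaded DC22:1PC large unilamellar vesicles doped with gramicidin D (1:2000), 50 µM lipid, equilibrated 10 min with 10 µM drug (0.1% DMSO), mixed with Tl+ quench buffer at 25°C. Initial quench rate (Tl+ influx) was fitted with a modified stretched exponential and normalised to the no-drug control rate (NormRate); duplicates from two independent LUV preparations (triplicates for 7 drugs).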

Initial Tl+ fluorescence quench rate, active:
O=C(NCCN1CCCC1)c1cc(NCCCCN2CCC(F)(F)CC2)nc2ccc(Cl)cc12 1.92
CC(C)(C)n1nc(Cc2ccc(F)c(Cl)c2)c2c(N)ncnc21 1.84
Cc1ccc(NC(=O)C[C@@H]2COc3ccccc3O2)cc1Cl 2.24
CC[C@H](C)NC(=O)c1ccc(NC(=O)C2(c3ccccc3)CCCC2)cc1 1.75
c1ccc(Oc2ccc(-c3cc(C4CCOCC4)[nH]n3)cc2)cc1 3.48
OC[C@H]1O[C@@H](n2c3ccc(Cl)cc3c3c(-c4cc5ccccc5o4)ncnc32)[C@H](O)[C@H]1O 3.52
CCCS(=O)(=O)N1CCC(CO)(Cc2ccccc2C(F)(F)F)CC1 1.62
[H]/N=C(/N)Nc1ccc(-c2ccc(-c3ccc(N=C(N)N)c(Cl)c3)o2)cc1Cl 1.59

Initial Tl+ fluorescence quench rate, inactive:
Nc1ncnc2c1ncn2[C@@H]1O[C@H](COS(=O)(=O)NC(=O)c2ccccc2O)[C@@H](O)[C@H]1O 1.02
Cc1cnc(CCNC(=O)c2cc(-c3ccc(Cl)cc3)cs2)[nH]1 1.34
N#Cc1nc(-c2ccccc2F)oc1NCCc1ccccc1 1.04
COc1cccc(-n2nnnc2S(C)(=O)=O)c1 1.06
CNC(=O)c1cc(S(=O)(=O)N2CCN(c3ccccn3)CC2)cs1 1.07
Cc1cc(C)n2nc(C(=O)Nc3cc(C(F)(F)F)ccc3N3CCOCC3)nc2n1 1.17
COc1ccc(S(=O)(=O)Nc2ccc(CN3CCN(C(=O)c4cccc(C#N)c4)CC3)cc2)cc1 1.41
COc1ccc(-c2cnc3ccc(NCc4ccc(S(N)(=O)=O)cc4)nn23)cn1 1.24
O=[N+]([O-])c1cn2c(n1)OC[C@@H](OCc1ccc(OC(F)(F)F)cc1)C2 1.38
COc1cc(-c2cc(-c3ccc(S(C)(=O)=O)cc3)cnc2N)ccc1O 1.09
CCN(CC)CCCCCCNc1cc(OC)cc2c(C)ccnc12 1.45
Clc1ccc(-n2cc(COc3ccnc4ccccc34)nn2)cc1 1.13
Cc1nnc(NCc2cccc(Cl)c2)c2ccccc12 1.05
CC(C)NCC(=O)Nc1cccc(C(=O)Nc2cccc(C(F)(F)F)c2)c1 1.37
FC(F)(F)c1nnc2ccc(Cl)nn12 1.02
CC(C)(C)OC(=O)N1CCN(c2nccc(-c3ccc(-c4ccc(Cl)cc4)s3)n2)CC1 1.28
CCOC(=O)c1cc(-c2csc(Nc3c(C)cc(C)cc3C)n2)on1 1.15
COc1cccc2c(C)nc(N=C(N)N)nc12 1.08
CNc1nnc(Sc2cnn(-c3ccccc3)c(=O)c2Cl)s1 1.04
O=C(NCc1nnc2n1CCCCC2)c1ccc(-c2ccc(F)cc2)o1 1.08
Nc1nccc2ccc(Oc3ccncc3)cc12 1.1
CC[C@H](CO)NCCN[C@H](CC)CO 1.02
c1ccc(C[C@@H]2CN(c3nccc(Oc4ccc(-n5ccnc5)cc4)n3)CCN2)cc1 1.26
Cc1nc(-c2ccccn2)nc(NCCc2ccc(S(C)(=O)=O)cc2)c1Cl 1.13
CCCNC(=O)N1CCC2(CC1)CC(=O)c1cc(C)ccc1O2 1.15
NC(=O)c1cc(Br)ccc1OCCOc1ccccc1 1.21
CCc1ccccc1-n1c(C)cn2c3c(=O)n([C@@H](C(=O)OC)C(C)C)c(=O)n(C)c3nc12 1.2
CCCCc1ccc(C(=O)Nc2nccc3ccccc23)nc1 1.33
COc1ccc(CCN2CCC(NCc3cccc(N(C)C)c3)CC2)cc1 1.07
COc1cccc(-c2nc3c(N4CCCC4)cccc3n2C[C@H]2CCCN2)n1 1.21
